Source: the supplement of paper PMC6555819

How the values were obtained:
Experiment in all cases: PBM binding z-score (relative to random genomic background probes); higher = stronger binding; sequences stand for … in GC…GCGATTGACAGCGTAGAATGAAGG
[1] = test system: RARb homodimer (NR concentration 270 nM)
In short: (§1)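 Scanned fluorescence from custom Agilent 4×180K protein-binding microarrays was regression-normalized. Binding z-scores use random background probes as reference. Ligand-free nuclear receptor dimers were incubated on the arrays for 1 h and detected with antibodies against each partner (one per run).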

[2] = test system: RARg:RXRa (NR concentration 270 nM, RXRa partner concentration 90 nM)
In short: as §1

[3] = test system: RARg homodimer (NR concentration 270 nM)
In short: as §1

[4] = test system: RXRa DBDmut IVT, anti-RXR (DBD mutation: RXRa K156A/R161A, NR concentration 90 nM)
In short: as §1

[5] = test system: RXRa homodimer (NR concentration 180 nM)
In short: as §1

[6] = test system: THRa:RXRa (NR concentration 90 nM, RXRa partner concentration 90 nM)
In short: as §1

[7] = test system: THRa homodimer (NR concentration 90 nM)
In short: as §1

[8] = test system: VDR homodimer (NR concentration 270 nM)
In short: as §1

Row | Sequence | PBM binding z-score [1] | PBM binding z-score [2] | PBM binding z-score [3] | PBM binding z-score [4] | PBM binding z-score [5] | PBM binding z-score [6] | PBM binding z-score [7] | PBM binding z-score [8]
1 | TAGCCTAGGTCAGATCGGCCCAGTATACGCTATA | 1.84 | 2.5 | 3.35 | -0.434 | 1.35 | 1.98 | -0.12 | -0.474
2 | GCTAGATGGTCAGTAAAAGGTCACACACCGGTCG | 5.31 | 5.52 | 4.87 | 0.182 | 5.18 | 3.69 | 1.89 | 1.57
3 | TCGAGTAGGTTAGTCGGGGCATTCCGCCAACATA | 0.291 | -0.0295 | -0.243 | 0.165 | 0.00868 | 1.05 | -0.473 | -0.0294
4 | CCGAGTAGGTTTTGGGGCATTCAGGCAACGGTGA | 0.615 | -0.245 | -0.424 | 0.218 | -0.246 | 0.595 | 0.467 | 0.218
5 | AGAATGAGGTTATACGTAGATCAGGGCAGAAAGT | 1.33 | 1.72 | 1.08 | 1.89 | 2.36 | 2.43 | 1.05 | 1.47
6 | CGAACTAGGTCACGGACAGTGAATCTCCGCACGC | 3.36 | 5.11 | 5.73 | 1.82 | 3.99 | 3.53 | 2.1 | 0.814
7 | AATCCAGGGTCACTAGGCCAGAGTAGGTACGAAT | 3.4 | 5.39 | 4.98 | 2.49 | 5.55 | 3.54 | 1.29 | 2.57
